This is one part of a sample in which hits are shown more often than they occur.
Tb PFK inh – blocks T. brucei phosphofructokinase; T. brucei PFK, ADP-Glo luminescence; 0.17% of 330,000 active; O15648; Potency, µM (titrated, usually from 57.5 µM), for the others: at the top dose activity, negative = inhibition, usual class: inhibitors;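 note: potency is the fitted concentration of half-maximal effect; 0% = uninhibited 1x PFK enzyme wells and -100% = no-enzyme wells; nearly all actives have a fitted effect of over 60% in size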
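Activity is normalized to no-enzyme wells (full inhibition) and 1.25 nM enzyme wells (no inhibition). Reaction: 0.5 mM F6P, 0.1 mM ATP, 45 min RT, ADP-Glo luminescence; concentration-response curves fitted and classed by quality.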
PGK inhibitor – T. brucei PGK inhibition | P07378 | 0.043% of 380,000 active | PGK/GAPDH coupled, Kinase-Glo luminescence, 60 min | Potency, µM (series often up to 57.5 µM), without a hit: top-dose activity change, negative = inhibition, usual class: inhibitors; note: potency is the fitted concentration of half-maximal effect; nearly all actives have a fitted effect of over 60% in size
Target sequence (P07378 whole entry, looked up): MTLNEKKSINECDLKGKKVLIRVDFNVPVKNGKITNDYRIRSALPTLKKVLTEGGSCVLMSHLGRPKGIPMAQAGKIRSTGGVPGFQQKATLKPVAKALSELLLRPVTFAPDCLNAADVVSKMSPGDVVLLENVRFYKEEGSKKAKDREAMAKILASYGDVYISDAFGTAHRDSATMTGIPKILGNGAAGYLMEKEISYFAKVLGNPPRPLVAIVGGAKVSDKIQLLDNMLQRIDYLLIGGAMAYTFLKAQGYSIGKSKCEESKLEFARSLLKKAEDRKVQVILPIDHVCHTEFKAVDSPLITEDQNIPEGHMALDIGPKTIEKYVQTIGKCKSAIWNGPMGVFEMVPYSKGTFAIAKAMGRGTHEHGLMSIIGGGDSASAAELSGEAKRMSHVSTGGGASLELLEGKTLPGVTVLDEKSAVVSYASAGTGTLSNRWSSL
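Luminescent ATP detection (Kinase-Glo Plus) follows a 60-minute room-temperature incubation, with wells lacking PGK as controls. Buffer: 100 mM TEA (pH 7.6), 5 mM MgCl2, 0.01% Tween-20. Coupling enzyme GAPDH (100 nM final) supplies unstable 1,3-BPG in-well.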
PI4K2A block – blocks human PI4K2A kinase activity. Q9BTU6. purified PI4K2A, ADP-Glo luminescence, 1 h; stronger effect = lower value. activity change, negative = inhibition, % at 76.9 µM. 0.13% of 420,000 active. AID 1346378; in the data active = activity change below about -50%; inconclusive = mostly about -30% to -49%;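 note: -100% = wells without enzyme as full effect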
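ADP-Glo luminescence measured ADP generated by PI4K2A enzyme (4 ug/mL before mixing) with 1.2 mM PI substrate (pre-mix) and 300 microM ATP (pre-mix). Tris pH7.5 buffer with MgCl2, Triton X-100; 1 h reaction at ambient temperature.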
Pin1 inh – inhibitors of human Pin1; AID 504891; Q13526; Potency, µM (series often up to 115 µM), inactives show top-dose activity, negative = inhibition, most hits filed as inhibitors; Pin1 FP peptide displacement, HiFluor488, 10 min; 0.009% of 390,000 active; active = well fitted inhibition curve with a large enough effect in the polarisation, with a control signal flat, not every such curve was filed as active; inconclusive = small, poorly fitted or top-dose-only effect, or effect the other way, or a change in a side signal; inactive = no such curve, though single readings can be large or run the other way; the % refers to the polarisation; note: potency is the fitted concentration of half-maximal effect
Target sequence (Q13526 whole entry, looked up): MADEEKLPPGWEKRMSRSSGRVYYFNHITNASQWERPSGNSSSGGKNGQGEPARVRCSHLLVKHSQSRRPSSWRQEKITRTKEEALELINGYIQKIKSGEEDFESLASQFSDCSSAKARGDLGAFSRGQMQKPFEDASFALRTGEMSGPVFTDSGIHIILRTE
PI5P4Ka inh – blocks human PI5P4K alpha kinase activity; P48426; PI5P4Kalpha enzyme, ADP-Glo luminescence, 60 min; stronger effect = lower value; 1.2% of 330,000 active; max response, %; active = max response of -50% or lower; inconclusive = between -30% and -50%; inactive = -30% or higher; note: value at the top dose of about 77 µM
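Quantitative HTS of the MLSMR library against PI5P4Kalpha with substrate. ATP added last at 5 microM final; room temperature, 60 minutes. Remaining ATP depleted, ADP converted and read as luminescence.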
* hit, by the source's call; i = inactive; u = inconclusive; x = not tested or not shown. Unless noted, calls come from the whole dose curve; as a rule, active = well fitted curve in the direction sought with a large enough effect; inconclusive = small, poorly fitted or top-dose-only effect, or another doubt; inactive = no such curve, though single readings can be large; an effect the other way counts as inactive or inconclusive. Unless noted, % is set by controls: 0 for no effect and ±100 for the full control effect.

SMILES	Tb PFK inh	PGK inhibitor	PI4K2A block	Pin1 inh	PI5P4Ka inh
O=C(Cc1csc(N2CCOCC2)n1)N/N=C/c1ccc(O)c(O)c1O	-17%	-7%	-9	u	-60*
NC(=O)c1c(N)sc2c1CCCC2	-15%	-4%	-2	-13%	-7
Cn1c(=O)c2c([nH]c(=S)n2CCCc2ccccc2)n(C)c1=O	-6%	-3%	-9	-2%	-94*
O=C(O)CCCN1C(=O)/C(=C/C=C/c2ccco2)SC1=S	u	u	-10	u	-64*
CC(=O)C1(C(=O)NCc2ccccc2)CC(c2ccccc2C(F)(F)F)=NO1 (stereo not drawn)	x	x	-1	x	x
C=CCOC(=O)c1cc(-c2ccc(/C=C3\C(=O)NC(=O)C(C#N)=C3C)o2)ccc1Cl	u	u	-16	u	-27
O=c1c2ccccc2sn1-c1ccc(Cl)cc1	x	-16%	-9	x	-100*
O=C(CCc1ccccc1-c1ccccc1CCNC(=O)c1ccccc1)NCc1ccccc1	x	x	-1	x	x
N#Cc1ccc(C(=O)NCC(=O)OC(C(=O)Nc2cc(C(F)(F)F)ccc2Cl)c2ccccc2)cc1 (stereo not drawn)	x	x	x	6%	x
C/C(=N/OC(=O)c1ccc(C)cc1)c1cccs1	u	32µM*	-80*	-2%	-25
Nc1c(/C=C2/C=CC(=O)C(O)=C2)c(=O)nc2sc(CC(=O)N3CCCC3)nn12	u	u	0	39%	-56*
CSc1ccccc1NC(=O)c1noc2c1CCC2	17µM*	u	-5	u	x
Cc1cn2c(N)c(/C=C3\C=Nc4ccccc43)c(=O)nc2s1	-5%	i	0	6%	-13
CC(=O)c1sc(N/N=C\c2c(O)ccc3ccccc23)nc1C	x	0%	-2	u	-53*
O=C1CCc2cc(S(=O)(=O)Nc3ccc4ccccc4c3)ccc2N1	x	x	x	0%	x
C#CCOCCOCCOCCNc1nc(N2CCN(C(=O)CCCCCCCCCCNC(=O)[C@@H](CCC(=O)O)n3cc(CCCCCN)nn3)CC2)nc(N2CCN(C(=O)CCCCCCCCCCNC(=O)[C@@H](CCC(=O)O)n3cc(CCCCCN)nn3)CC2)n1	-15%	-7%	-2	2%	-19
O=C(Nc1noc2ccccc12)c1ccc(F)cc1	x	x	-56*	-5%	x
COc1ccc(/C=N/N2C(=O)CSC2=S)cc1Br	-6%	-11%	-5	u	-78*
Cc1ccc(/C=C/C(=O)NC2CCCCCCC2)o1	-23%	-2%	-4	12%	-55*
CCOc1ccc(NC(=O)CSc2nc3ccsc3c(=O)n2CCCCC(=O)O)cc1	x	-6%	-8	x	-65*
CCCN(CCC)Cc1cc2ccccc2c2c1COC2	3%	7%	4	-1%	-9
CCCCn1c(N)c(N(CCOC)C(=O)c2cc(-c3ccc(OC)c(OC)c3)nc3ccccc23)c(=O)[nH]c1=O	3%	-2%	3	-22%	-1
CCCCCCC(=O)Nc1cc2c(C)cc(=O)oc2cc1C	-1%	-7%	6	2%	4
NS(=O)(=O)c1ccc(N=Nc2c(=O)[nH]n3c(=O)c4c([nH]c23)CCCC4)cc1	15%	-12%	7	u	-62*
CCn1cc(C(=O)NC(=S)Nc2ccccc2[N+](=O)[O-])cn1	0%	i	-8	-2%	-22
SMILES	Tb PFK inh	PGK inhibitor	PI4K2A block	Pin1 inh	PI5P4Ka inh
O=C1CCCC2=C1C1(CCCC1)N=C(Nc1nc3cc(Cl)ccc3o1)N2	x	x	x	5%	x
COc1cc(/C=C/c2[nH]c(=O)[nH]c(=O)c2[N+](=O)[O-])ccc1OCCC(C)C	0%	4%	0	u	u
COCCn1c(C)cc(C2=NNC(=Nc3ccccc3)SC2)c1C	10%	0%	-52*	0%	u
O=C1NN(c2cccc(Br)c2)C(=O)/C1=C\c1ccc(O)cc1	24%	i	-12	x	-51*
NS(=O)(=O)c1ccc(N=Nc2c[nH]c(=O)c(O)c2)cc1	-29%	u	-62*	u	-63*
c1csc(CNc2ncnc3cc(-c4ccc5c(c4)OCO5)ccc23)c1	x	x	x	39%	x
O=C(/C=C/c1ccco1)Nc1cccc2cccnc12	-6%	-3%	u	u	-82*
Cc1ccc(NS(=O)(=O)c2cc3c(cc2Cl)CCC(=O)N3)cc1Cl	x	x	x	1%	x
Cc1cc2[nH]c3c(c[n+](C)c4ccccc34)c2cc1C	-1%	-3%	2	14%	-16
COc1ccc(CN(C)C(C#Cc2ccccc2)Cc2ccccc2)c(OC)c1 (stereo not drawn)	x	x	-4	x	x
O=c1[nH]c2cc3c(cc2cc1CN(Cc1cccs1)Cc1nnnn1Cc1ccco1)OCCO3	-18%	-7%	-27	16%	-83*
O=c1nc(/C=C/c2cccn2-c2ccc([N+](=O)[O-])cc2)cc(C(F)(F)F)[nH]1	23%	-2%	-17	85%	-69*
CCN=c1scc(C)n1/N=C/c1cc(Br)c(O)c(Br)c1	-1%	-8%	-6	14%	u
O=C1NN(c2ccc(Br)cc2)C(=O)/C1=C\c1ccc(O)cc1O	-3%	-1%	-4	12%	u
Nc1nc(NCc2ccc(Cl)cc2)nc(NCCO)c1[N+](=O)[O-]	-14%	-6%	2	-5%	-57*
COc1ccc(OC(=O)N(CC(=O)O)Cc2ccc(OCCc3nc(-c4ccccc4)oc3C)cc2)cc1	x	x	-2	x	x
Cc1cc(O)c(C(=O)/C=C/c2ccc(Cl)cc2)c(=O)o1	-2%	-9%	-4	u	-69*
CC(C)(C)Nc1nc(C#N)nc(Nc2ccccc2)n1	x	x	x	2%	x
Cn1cc(P(=O)(c2ccccc2)c2ccccc2)c2ccccc21	x	x	x	-1%	x
O=[N+]([O-])c1cc(Cl)cc(/C=N/Nc2nc3ccccc3s2)c1O	0%	1%	0	u	12
COc1ccccc1C(NC(C)=O)c1cc(Cl)c2cccnc2c1O (stereo not drawn)	-2%	6%	4	1%	4
COc1cc(CNc2ccc(O)cc2)cc(Br)c1OCc1ccccc1F	0%	-5%	-51*	x	1
OC[C@]1(O)OC[C@@H](O)[C@H](O)[C@@H]1O	x	x	1	x	x

Compound activity deposited in PubChem BioAssay by National Center for Advancing Translational Sciences (NCATS).
